In all, about 140,000 sequences were measured (“enrichment ratio after two sorts for PhoP signalling”: median about 0, highest 2% from about 11 on). The list comes from a sample in which the highest values are over-represented; it also holds similar and randomly drawn sequences.
B1: PhoQ; a variant is named by its letters at X, in order, P23837 (parent)
chain: MKKLLRLFFPLSLRVRFLLATAAVVLVLSLAYGMVALIGYSVSFDKTTFRLLRGESNLFYTLAKWENNKLHVELPENIDKQSPTMTLIYDENGQLLWAQRDVPWLMKMIQPDWLKSNGFHEIEADVNDTSLLLSGDHSIQQQLQEVREDDDDAEMTHSVAVNVYPATSRMPKLTIVVVDTIPVELKSSYMVWSWFIYVLSANLLLVIPLLWVAAWWSLRPIEALAKEVRELEEHNRELLNPATTRELTSLVRNLNRLLKSERERYDKYRTTLTDLTHSLKTPLXXLQXXLRSLRSEKMSVSDAEPVMLEQISRISQQIGYYLHRASMRGGTLLSRELHPVAPLLDNLTSALNKVYQRKGVNISLDISPEISFVGEQNDFVEVMGNVLDNACKYCLEFVEISARQTDEHLYIVVEDDGPGIPLSKREVIFDRGQRVDTLRPGQGVGLAVAREITEQYEGKIVAGESMLGGARMEVIFGRQHSAPKDE

Variants of: B1
Assay: enrichment ratio after two sorts for PhoP signalling (ratio (wild type AVST 3.29)); higher = more functional
Details: with PhoP (E. coli)

Variant | enrichment ratio
ATSH | 10.6
RYPH | ≤ 0.25
VVLY | ≤ 0.25
VSDV | ≤ 0.25
FWLQ | ≤ 0.25
ISFK | ≤ 0.25
HFQN | ≤ 0.25
SRTQ | ≤ 0.25
FDLM | ≤ 0.25
KKLM | ≤ 0.25
IQLM | 3.4
HKLM | ≤ 0.25
ADLM | 12.7
THLM | 12.3
APLM | ≤ 0.25
NHLM | ≤ 0.25
TKLM | 21.3
AQLM | 19.4
VHLM | ≤ 0.25
FHFT | ≤ 0.25
HCCR | ≤ 0.25
PGAV | ≤ 0.25
DVEF | ≤ 0.25
FMQW | ≤ 0.25

Variant | enrichment ratio
QFLI | ≤ 0.25
NSRM | ≤ 0.25
RLVV | ≤ 0.25
TNMN | ≤ 0.25
YTNN | ≤ 0.25
TVNN | 12.7
SPNN | ≤ 0.25
KCNN | ≤ 0.25
TNNN | 14.7
ITNN | ≤ 0.25
PVNN | ≤ 0.25
TWNN | 0.76
TTNN | 17.8
TNQN | 16.8
TNEN | ≤ 0.25
MDAD | ≤ 0.25
QRKY | ≤ 0.25
NDMN | ≤ 0.25
EKIL | ≤ 0.25
PHCG | ≤ 0.25
SNES | ≤ 0.25
IPVP | ≤ 0.25
LTNN | ≤ 0.25
TDNN | 33.6

Variant | enrichment ratio
FDNN | ≤ 0.25
TNKH | ≤ 0.25
MNQH | ≤ 0.25
TNQH | 15
ISMG | 1.17
WDMF | ≤ 0.25
KSIQ | ≤ 0.25
WNCS | ≤ 0.25
TCTI | 17.1
KCTI | ≤ 0.25
TCDW | ≤ 0.25
TCTS | 17.5
TCTE | ≤ 0.25
TCTK | 5.27
TCIC | ≤ 0.25
TCTH | 3.96
TCTC | 11.4
TCNK | ≤ 0.25
TCTA | 11.4
KCTA | ≤ 0.25
WMFM | ≤ 0.25
HQPT | ≤ 0.25
PYKQ | ≤ 0.25
WRPH | ≤ 0.25

Variant | enrichment ratio
LLYS | ≤ 0.25
VMRN | ≤ 0.25
AANR | ≤ 0.25
IGAM | ≤ 0.25
SVEG | ≤ 0.25
NHNM | ≤ 0.25
VWYA | ≤ 0.25
SFCD | ≤ 0.25
TSCG | 7.32
SSQP | ≤ 0.25
SPCV | ≤ 0.25
SSCI | 24.5
SLCV | 7.13
SSCG | 12.6
SSCE | 3.26
KSCG | 1.82
SSCV | 18.4
SSCS | 9.51
FSCQ | 7.11
SSCQ | 13.4
AHKE | ≤ 0.25
PMIW | ≤ 0.25
RAKS | ≤ 0.25
VANQ | ≤ 0.25

Variant | enrichment ratio
IINC | ≤ 0.25
VHNE | ≤ 0.25
SDFS | ≤ 0.25
PMPC | ≤ 0.25
KFDS | ≤ 0.25
YAQF | ≤ 0.25
EIRD | ≤ 0.25
SSNL | 3.91
SSWL | 10.6
SSCL | 18.7
WSRR | ≤ 0.25
ELIY | ≤ 0.25
KGHE | ≤ 0.25
VIMF | ≤ 0.25
TTTS | 14.1
CSTS | ≤ 0.25
FCHH | ≤ 0.25
LTTS | ≤ 0.25
YTHH | ≤ 0.25
TTHH | 11.8
CTTS | 16.8
KCHH | ≤ 0.25
TCHH | 26.2
TTTC | 5.52

Variant | enrichment ratio
YTTS | ≤ 0.25
KSHH | ≤ 0.25
SRLA | ≤ 0.25
NNFT | ≤ 0.25
PAYF | ≤ 0.25
PHQG | ≤ 0.25
LARQ | ≤ 0.25
VYWL | ≤ 0.25
HTSP | ≤ 0.25
QDNG | ≤ 0.25
PCTP | ≤ 0.25
KNRD | ≤ 0.25
PYIP | ≤ 0.25
SDAL | ≤ 0.25
TCES | ≤ 0.25
VDIK | ≤ 0.25
KVYK | ≤ 0.25
HCSM | ≤ 0.25
CLFG | ≤ 0.25
NIPT | ≤ 0.25
KSTK | ≤ 0.25
TTTH | 20.3
YTTK | ≤ 0.25
YTTH | ≤ 0.25

Variant | enrichment ratio
TTKH | ≤ 0.25
TTNH | 12.2
YTNH | ≤ 0.25
TTTK | 16.7
LTNH | ≤ 0.25
ENFF | ≤ 0.25
VSFD | 0.544
LAEF | ≤ 0.25
YEFI | ≤ 0.25
TRCW | ≤ 0.25
YFRG | ≤ 0.25
GFVM | ≤ 0.25
RLME | ≤ 0.25
QHMY | ≤ 0.25
LNCM | ≤ 0.25
YWCM | ≤ 0.25
TECK | 4.11
FECM | 5
LECM | 17.2
MACM | ≤ 0.25
TECM | 31.3
MECM | 36.6
NECM | 28.2
DMCM | ≤ 0.25

Variant | enrichment ratio
LECK | 1.26
FNCM | 5.18
QCSI | ≤ 0.25
QACK | ≤ 0.25
GTRW | ≤ 0.25
TLVA | ≤ 0.25
TYNL | 3.68
RPMT | ≤ 0.25
HVPY | ≤ 0.25
WMTR | ≤ 0.25
WIHI | ≤ 0.25
WFNQ | ≤ 0.25
HCCF | ≤ 0.25
TQWG | 18.3
TQED | ≤ 0.25
TQGD | 2.92
NQVC | ≤ 0.25
TGWG | 5.4
TQVC | 14.3
TQVG | 12.2
WQVC | ≤ 0.25
TQEG | ≤ 0.25
TQMD | 63
TQVA | 3.07

Variant | enrichment ratio
KSWG | ≤ 0.25
IQCQ | ≤ 0.25
ACAH | 4.6
GLLF | 4.76
NFMP | ≤ 0.25
LLRY | ≤ 0.25
VNTC | ≤ 0.25
IRDH | ≤ 0.25
EIET | ≤ 0.25
MPTT | ≤ 0.25
KEKC | ≤ 0.25
VMIT | ≤ 0.25
WQVQ | ≤ 0.25
TQMI | 6.9
KSQG | ≤ 0.25
TQSG | 22.2
NVSG | ≤ 0.25
LAQG | ≤ 0.25
IQVQ | ≤ 0.25
TQVQ | 13.8
IQMQ | ≤ 0.25
TQMQ | 24.2
PVSG | ≤ 0.25
TQQG | 16.8

Variant | enrichment ratio
GHDF | ≤ 0.25
PFFG | ≤ 0.25
QSAN | ≤ 0.25
HQRF | ≤ 0.25
YLKI | ≤ 0.25
YYVE | ≤ 0.25
YDMW | ≤ 0.25
QNMD | ≤ 0.25
WQAG | ≤ 0.25
SQMA | 8.75
KQAG | ≤ 0.25
TQMG | 32.5
NQMA | ≤ 0.25
TQAG | 28.2
TQMA | 12.7
TQQR | ≤ 0.25
TQMV | 7.29
EPSH | ≤ 0.25
CFVH | ≤ 0.25
RDRE | ≤ 0.25
NQHC | ≤ 0.25
RVAA | ≤ 0.25
LDQA | ≤ 0.25
FQFN | ≤ 0.25

Variant | enrichment ratio
NQFN | ≤ 0.25
TQQN | 14.8
DWTN | ≤ 0.25
TQFN | 14.2
TQLN | 13.2
EQLN | ≤ 0.25
KQLN | ≤ 0.25
NVTN | ≤ 0.25
TQWN | 10.1
TQEN | ≤ 0.25
TQTN | 15.4
VGED | ≤ 0.25
FPIP | ≤ 0.25
WVYL | ≤ 0.25
IRTL | ≤ 0.25
EQCN | ≤ 0.25
TQCN | 24.9
NQCN | ≤ 0.25
YYPA | ≤ 0.25
DFPF | ≤ 0.25
TTMA | 13.4
NHMA | 16.2
GGMA | ≤ 0.25
WIMA | ≤ 0.25

Variant | enrichment ratio
TGMA | 26.1
YTMA | ≤ 0.25
NEMA | ≤ 0.25
YTGA | ≤ 0.25
THMA | 6.15
RGMA | ≤ 0.25
ITGA | ≤ 0.25
TTGA | 12.6
LFNF | ≤ 0.25
DMIQ | ≤ 0.25
LEWL | ≤ 0.25
ADCH | 9.13
GPHV | ≤ 0.25
TGWN | ≤ 0.25
PMPR | ≤ 0.25
KQFD | ≤ 0.25
WFVI | ≤ 0.25
RFQA | ≤ 0.25
VHFG | ≤ 0.25
EVCW | ≤ 0.25
AIMA | 12.1
ATMA | 1.82
AHMA | ≤ 0.25
EPIW | ≤ 0.25

Variant | enrichment ratio
NQNT | ≤ 0.25
SSLS | 11.4
STVT | 0.835
SSAT | 8.03
SSLK | 5.98
SSLT | 12
KSVT | ≤ 0.25
SSVT | 14.6
SSNT | ≤ 0.25
SSLA | 7.43
HWNL | ≤ 0.25
QGSH | 9.79
TMLT | 1.84
HPCD | ≤ 0.25
SSRS | ≤ 0.25
HMWA | ≤ 0.25
LPNW | 0.366
QQHW | ≤ 0.25

From a collection of fitness landscapes (doi:10.1126/science.1257360)
